Of roughly 7,900 targets only a part is listed; those with a hit were picked by preference. About 0.6% of all pairs of compound and target were hits.
What was measured:
Test in all cases: log2 fold change, soluble protein after heating vs DMSO (PISA); higher = thermal stabilisation; K562 cells, 10 uM, 30 min; active = over 0.2 and 3.5 SD of the protein, either way, in both replicates (recomputed)
[1] = compound: C1=CC=C(C=C1)[C@H](COC2=CC3=C(C=C2)NC(=O)N3)NC(=O)C4=CC=CN(C4=O)CC5=CC(=C(C=C5)F)F
Method in brief: (§1)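 For each measurement, 10 μM compound was applied for 30 min to K562 cells at 2×10^6 cells/mL. Aliquots were heated for 3 min across 48°C-58°C, pooled, and extracted in PBS with 0.5% NP-40 at 4°C; the supernatant after 21,000xg for 90 min was soluble protein. This was quantified by TMTpro 16plex LC-MS/MS with channel sums equalised, and thermal stability was reported relative to control samples from duplicates, on a log2 fold-change scale.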

[2] = compound: CC1=C(SC2=C1C(=N[C@H](C3=NN=C(N32)C)CC(=O)N)C4=CC=C(C=C4)Cl)C
Method in brief: as §1

[3] = compound: CC1=C2C(=CC=C1)N=C(N(C2=O)C3=CC=CC=C3C)CN4C=NC5=C(N=CN=C54)N
Method in brief: as §1

[4] = compound: Cc1sc2c(c1C)C(c1ccc(Cl)cc1)=N[C@@H](CC(=O)OC(C)(C)C)c1nnc(C)n1-2
Method in brief: as §1

[5] = compound: c1ccc([C@@H]2C[C@H]2NC2CCNCC2)cc1
Method in brief: as §1

Measured: log2 fold change

CRTC3 (UniProt Q6UUV7)
inactive: [1] -0.083 | [2] 0.044 | [3] -0.065 | [4] 0.004 | [5] 0.034

CES2 isoform 4 (UniProt O00748)
inactive: [1] 0.041 | [2] -0.069 | [3] 0.061 | [4] 0.118 | [5] -0.141

CCDC9 (UniProt Q9Y3X0)
inactive: [1] -0.019 | [2] -0.012 | [3] -0.118 | [4] 0.091 | [5] 0.041

COMT (UniProt P21964)
inactive: [1] 0.024 | [2] 0.142 | [3] 0.09 | [4] -0.028 | [5] -0.038

CEP128 (UniProt Q6ZU80)
inactive: [1] -0.039 | [2] 0.099 | [3] 0.216 | [4] 0.104 | [5] 0.041

CDK5RAP3 isoform 4 (UniProt Q96JB5)
inactive: [1] -0.042 | [2] 0.054 | [3] 0.099 | [4] 0 | [5] -0.05

CDC42SE1 (UniProt Q9NRR8)
Chain of UniProt Q9NRR8 (Q9NRR8 whole entry, looked up): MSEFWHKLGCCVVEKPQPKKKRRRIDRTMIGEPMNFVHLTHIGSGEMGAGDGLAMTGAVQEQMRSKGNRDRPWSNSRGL
inactive: [1] -0.151 | [2] 0.016 | [3] 0.088 | [4] -0.076 | [5] -0.007

CNOT7 (UniProt Q9UIV1)
inactive: [1] -0.024 | [2] -0.053 | [3] 0.068 | [4] -0.032 | [5] 0.002

CDK5RAP1 (UniProt Q96SZ6)
inactive: [1] 0.056 | [2] 0.029 | [3] 0.149 | [4] 0.028 | [5] -0.023

CBX1 (UniProt P83916)
Chain of UniProt P83916 (P83916 whole entry, looked up): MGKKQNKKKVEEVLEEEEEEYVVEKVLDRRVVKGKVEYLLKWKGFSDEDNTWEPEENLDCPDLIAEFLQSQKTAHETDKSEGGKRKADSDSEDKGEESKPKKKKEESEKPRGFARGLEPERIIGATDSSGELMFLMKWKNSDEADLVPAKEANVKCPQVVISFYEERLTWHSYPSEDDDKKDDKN
inactive: [1] 0.003 | [2] 0.026 | [3] 0.023 | [4] -0.003 | [5] 0.031

CCM2 isoform 2 (UniProt Q9BSQ5)
inactive: [1] 0.013 | [2] 0.144 | [3] 0.046 | [4] -0.161 | [5] -0.046

CSNK1D (UniProt P48730)
inactive: [1] -0.08 | [2] -0.067 | [3] -0.192 | [4] -0.011 | [5] -0.015

CCNK isoform 4 (UniProt O75909)
inactive: [1] 0.045 | [2] -0.115 | [3] 0.015 | [4] 0.103 | [5] 0.069

C4orf33 (UniProt Q8N1A6)
inactive: [1] -0.041 | [2] 0.176 | [3] 0.066 | [4] 0.024 | [5] -0.003

COASY isoform 2 (UniProt Q13057)
inactive: [1] -0.03 | [2] 0.054 | [3] 0.053 | [4] -0.037 | [5] -0.021

CNOT1 (UniProt A5YKK6)
inactive: [1] -0.02 | [2] 0.021 | [3] 0.031 | [4] -0.017 | [5] -0.021

CCDC82 (UniProt Q8N4S0)
inactive: [1] -0.018 | [2] 0.056 | [3] 0.033 | [4] 0.043 | [5] 0.004

CDC42BPA isoform 6 (UniProt Q5VT25)
inactive: [1] -0.101 | [2] -0.039 | [3] 0.083 | [4] 0.031 | [5] 0.069

CIT isoform 4 (UniProt O14578)
inactive: [1] -0.055 | [2] 0.002 | [3] 0.001 | [4] -0.011 | [5] 0.009

COA6 isoform 2 (UniProt Q5JTJ3)
inactive: [1] 0.06 | [2] 0.08 | [3] 0.038 | [4] -0.06 | [5] -0.015

CNOT4 isoform 9 (UniProt O95628)
Chain of UniProt O95628 (O95628 whole entry, looked up): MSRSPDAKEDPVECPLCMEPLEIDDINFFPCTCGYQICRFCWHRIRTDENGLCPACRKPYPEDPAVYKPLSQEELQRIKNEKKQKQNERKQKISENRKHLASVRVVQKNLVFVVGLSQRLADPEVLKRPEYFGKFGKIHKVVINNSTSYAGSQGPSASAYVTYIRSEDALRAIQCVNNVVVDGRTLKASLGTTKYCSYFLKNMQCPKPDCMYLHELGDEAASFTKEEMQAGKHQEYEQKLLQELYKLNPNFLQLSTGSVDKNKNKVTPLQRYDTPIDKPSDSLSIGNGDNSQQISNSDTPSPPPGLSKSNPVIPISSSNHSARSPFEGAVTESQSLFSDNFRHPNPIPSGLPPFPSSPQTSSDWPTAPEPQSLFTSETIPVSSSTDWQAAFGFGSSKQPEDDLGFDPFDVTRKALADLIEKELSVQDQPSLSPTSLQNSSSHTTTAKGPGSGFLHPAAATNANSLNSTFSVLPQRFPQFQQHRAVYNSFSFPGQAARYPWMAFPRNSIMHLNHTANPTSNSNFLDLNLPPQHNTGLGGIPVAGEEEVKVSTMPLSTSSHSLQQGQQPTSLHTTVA
inactive: [1] 0.009 | [2] -0.09 | [3] 0.147 | [4] -0.067 | [5] -0.055

CS (UniProt O75390)
inactive: [1] -0.043 | [2] 0.089 | [3] 0.053 | [4] -0.015 | [5] -0.016

CAVIN1 (UniProt Q6NZI2)
inactive: [1] 0.017 | [2] -0.127 | [3] -0.103 | [4] 0.101 | [5] 0

CALCOCO2 isoform 4 (UniProt Q13137)
inactive: [1] -0.036 | [2] -0.002 | [3] -0.04 | [4] 0.049 | [5] 0.026

CDC123 (UniProt O75794)
inactive: [1] -0.036 | [2] 0 | [3] 0.03 | [4] -0.018 | [5] -0.029

CSK (UniProt P41240)
inactive: [1] -0.096 | [2] 0.051 | [3] 0.057 | [4] 0.011 | [5] -0.032

CLSPN (UniProt Q9HAW4)
inactive: [1] 0.002 | [2] -0.009 | [3] -0.043 | [4] -0.004 | [5] 0.036

CNN3 (UniProt Q15417)
inactive: [1] -0.015 | [2] 0.18 | [3] 0.079 | [4] 0.035 | [5] 0.03

CA1 (UniProt P00915)
Chain of UniProt P00915 (P00915 whole entry, looked up): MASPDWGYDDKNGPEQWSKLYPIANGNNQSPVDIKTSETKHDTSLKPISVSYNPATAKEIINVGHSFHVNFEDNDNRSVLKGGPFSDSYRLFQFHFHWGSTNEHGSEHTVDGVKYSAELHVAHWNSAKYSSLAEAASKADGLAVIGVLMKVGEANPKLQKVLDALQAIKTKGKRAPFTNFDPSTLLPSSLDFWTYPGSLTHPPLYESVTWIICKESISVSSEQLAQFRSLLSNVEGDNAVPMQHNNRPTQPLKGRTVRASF
inactive: [1] -0.007 | [2] 0.039 | [3] 0.019 | [4] 0.007 | [5] 0.018

COX5B (UniProt P10606)
inactive: [1] 0.015 | [2] 0.104 | [3] -0.006 | [4] -0.126 | [5] -0.099

CDK8 (UniProt P49336)
inactive: [1] 0 | [2] -0.043 | [3] 0.018 | [4] 0.035 | [5] -0.129

CERT isoform 3 (UniProt Q9Y5P4)
inactive: [1] 0.102 | [2] 0.029 | [3] 0.066 | [4] 0.14 | [5] -0.028

CHAC2 (UniProt Q8WUX2)
inactive: [1] -0.036 | [2] -0.034 | [3] -0.034 | [4] 0.008 | [5] 0.027

CDK9 isoform 2 (UniProt P50750)
inactive: [1] -0.007 | [2] -0.03 | [3] 0 | [4] 0.089 | [5] 0

CRKL (UniProt P46109)
inactive: [1] 0.01 | [2] 0.041 | [3] 0.032 | [4] 0.016 | [5] -0.002

CSNK2B (UniProt P67870)
inactive: [1] -0.047 | [2] 0.043 | [3] 0 | [4] -0.028 | [5] 0.018

CDKN2AIP (UniProt Q9NXV6)
inactive: [1] -0.036 | [2] -0.044 | [3] -0.008 | [4] 0.021 | [5] -0.014

COQ7 (UniProt Q99807)
inactive: [1] -0.038 | [2] 0.016 | [3] 0.029 | [4] 0.014 | [5] 0.048

CCZ1 (UniProt P86791)
inactive: [1] 0.011 | [2] 0.009 | [3] 0.02 | [4] 0.017 | [5] -0.024

C16orf58 (UniProt Q96GQ5)
inactive: [1] 0.023 | [2] 0.025 | [3] 0.088 | [4] -0.042 | [5] 0.013

COX6B1 (UniProt P14854)
inactive: [1] 0.007 | [2] 0.141 | [3] 0.003 | [4] -0.153 | [5] -0.054

CDK12 (UniProt Q9NYV4)
inactive: [1] 0.102 | [2] -0.425 | [3] -0.103 | [4] 0.112 | [5] 0.008

CLCN3 (UniProt P51790)
Chain of UniProt P51790 (P51790 whole entry, looked up): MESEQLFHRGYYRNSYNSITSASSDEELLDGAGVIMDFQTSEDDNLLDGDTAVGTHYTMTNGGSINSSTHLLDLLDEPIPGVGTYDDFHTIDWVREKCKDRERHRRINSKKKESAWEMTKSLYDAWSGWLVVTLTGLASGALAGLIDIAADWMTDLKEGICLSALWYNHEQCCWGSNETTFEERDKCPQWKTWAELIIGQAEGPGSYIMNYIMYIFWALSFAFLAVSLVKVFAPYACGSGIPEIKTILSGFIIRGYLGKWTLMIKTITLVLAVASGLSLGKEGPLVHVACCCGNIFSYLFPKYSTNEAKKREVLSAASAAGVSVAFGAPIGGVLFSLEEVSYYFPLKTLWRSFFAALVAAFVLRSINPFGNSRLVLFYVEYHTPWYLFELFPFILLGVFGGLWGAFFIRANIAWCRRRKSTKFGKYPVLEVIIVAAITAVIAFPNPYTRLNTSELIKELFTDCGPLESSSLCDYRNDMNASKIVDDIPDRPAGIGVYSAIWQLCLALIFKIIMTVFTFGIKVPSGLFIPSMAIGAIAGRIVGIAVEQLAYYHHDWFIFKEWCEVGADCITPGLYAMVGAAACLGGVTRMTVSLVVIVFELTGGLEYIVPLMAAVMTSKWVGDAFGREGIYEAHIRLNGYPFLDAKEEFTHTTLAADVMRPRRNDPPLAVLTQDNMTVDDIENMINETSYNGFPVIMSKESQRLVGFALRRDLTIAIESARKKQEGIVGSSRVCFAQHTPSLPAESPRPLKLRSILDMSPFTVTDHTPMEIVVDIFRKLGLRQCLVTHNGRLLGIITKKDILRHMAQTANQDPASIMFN
inactive: [1] 0.01 | [2] 0.025 | [3] 0.064 | [4] -0.107 | [5] 0.056

CA8 (UniProt P35219)
Chain of UniProt P35219 (P35219 whole entry, looked up): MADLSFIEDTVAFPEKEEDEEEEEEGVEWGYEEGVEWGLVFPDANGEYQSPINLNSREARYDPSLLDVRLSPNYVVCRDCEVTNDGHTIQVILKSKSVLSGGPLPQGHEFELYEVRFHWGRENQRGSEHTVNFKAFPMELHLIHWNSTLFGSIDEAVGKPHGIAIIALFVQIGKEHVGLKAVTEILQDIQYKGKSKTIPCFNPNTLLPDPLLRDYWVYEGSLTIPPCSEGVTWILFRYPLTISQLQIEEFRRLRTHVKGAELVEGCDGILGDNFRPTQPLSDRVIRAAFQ
inactive: [1] 0.006 | [2] 0.059 | [3] 0.052 | [4] 0.025 | [5] -0.045

CHD4 isoform 2 (UniProt Q14839)
Chain of UniProt Q14839 (Q14839 whole entry, looked up): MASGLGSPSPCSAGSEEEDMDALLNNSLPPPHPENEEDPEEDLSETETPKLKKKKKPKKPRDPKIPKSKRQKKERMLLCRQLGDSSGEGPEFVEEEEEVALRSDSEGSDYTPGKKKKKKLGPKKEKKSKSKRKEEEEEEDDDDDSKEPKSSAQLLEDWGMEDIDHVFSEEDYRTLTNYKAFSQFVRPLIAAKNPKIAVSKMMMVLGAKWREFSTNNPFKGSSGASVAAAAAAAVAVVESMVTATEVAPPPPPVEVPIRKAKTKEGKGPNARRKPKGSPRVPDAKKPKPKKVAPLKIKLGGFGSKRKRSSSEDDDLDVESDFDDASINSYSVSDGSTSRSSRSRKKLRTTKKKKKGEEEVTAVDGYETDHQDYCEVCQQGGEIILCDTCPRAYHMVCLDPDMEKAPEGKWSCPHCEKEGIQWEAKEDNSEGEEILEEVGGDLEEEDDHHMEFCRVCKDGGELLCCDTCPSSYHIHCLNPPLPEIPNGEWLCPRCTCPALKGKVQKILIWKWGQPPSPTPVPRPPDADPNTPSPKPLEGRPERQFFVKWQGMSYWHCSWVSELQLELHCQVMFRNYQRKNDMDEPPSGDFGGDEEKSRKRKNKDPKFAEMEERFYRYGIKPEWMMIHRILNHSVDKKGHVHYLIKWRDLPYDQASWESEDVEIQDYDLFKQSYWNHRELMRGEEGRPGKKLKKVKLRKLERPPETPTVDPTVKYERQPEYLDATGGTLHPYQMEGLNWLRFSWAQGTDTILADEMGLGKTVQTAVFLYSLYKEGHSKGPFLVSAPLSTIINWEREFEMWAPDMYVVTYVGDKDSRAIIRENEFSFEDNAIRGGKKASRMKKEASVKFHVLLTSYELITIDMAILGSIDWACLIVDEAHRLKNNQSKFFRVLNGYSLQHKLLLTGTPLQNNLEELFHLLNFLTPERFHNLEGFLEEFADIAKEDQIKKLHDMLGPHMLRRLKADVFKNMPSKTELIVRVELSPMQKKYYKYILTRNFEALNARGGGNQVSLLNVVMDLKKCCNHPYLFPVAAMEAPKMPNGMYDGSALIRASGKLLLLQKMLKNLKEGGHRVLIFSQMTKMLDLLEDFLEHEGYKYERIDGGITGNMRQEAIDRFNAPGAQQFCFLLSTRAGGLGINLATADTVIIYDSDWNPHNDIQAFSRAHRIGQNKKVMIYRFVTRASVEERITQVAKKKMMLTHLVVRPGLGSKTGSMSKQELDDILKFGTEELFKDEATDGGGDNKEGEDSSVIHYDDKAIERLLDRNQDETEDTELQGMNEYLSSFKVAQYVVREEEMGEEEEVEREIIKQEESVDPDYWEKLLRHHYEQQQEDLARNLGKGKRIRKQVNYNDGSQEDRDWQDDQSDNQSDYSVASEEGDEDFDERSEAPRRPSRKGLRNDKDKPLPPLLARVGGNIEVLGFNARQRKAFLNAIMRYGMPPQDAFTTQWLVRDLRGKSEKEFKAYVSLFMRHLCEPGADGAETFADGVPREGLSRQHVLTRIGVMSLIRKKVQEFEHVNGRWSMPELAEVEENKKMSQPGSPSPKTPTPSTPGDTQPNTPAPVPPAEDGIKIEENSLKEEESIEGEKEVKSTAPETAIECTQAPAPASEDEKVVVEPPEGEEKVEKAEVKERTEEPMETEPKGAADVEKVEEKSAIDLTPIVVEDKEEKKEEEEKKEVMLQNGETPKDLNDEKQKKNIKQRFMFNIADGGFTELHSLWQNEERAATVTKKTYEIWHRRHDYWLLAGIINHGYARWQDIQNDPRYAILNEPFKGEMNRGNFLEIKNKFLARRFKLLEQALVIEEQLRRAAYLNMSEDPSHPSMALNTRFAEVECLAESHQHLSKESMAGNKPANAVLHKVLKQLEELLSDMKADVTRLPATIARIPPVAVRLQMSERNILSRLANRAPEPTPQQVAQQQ
inactive: [1] -0.065 | [2] 0 | [3] 0.021 | [4] 0.049 | [5] 0.032

COX5A (UniProt P20674)
inactive: [1] 0.016 | [2] 0.059 | [3] 0.037 | [4] -0.075 | [5] -0.043

CCNDBP1 (UniProt O95273)
inactive: [1] 0.023 | [2] -0.118 | [3] 0.182 | [4] 0.007 | [5] 0.047

COQ9 (UniProt O75208)
inactive: [1] -0.068 | [2] -0.025 | [3] 0.053 | [4] -0.081 | [5] 0.036

CIZ1 (UniProt Q9ULV3)
Chain of UniProt Q9ULV3 (Q9ULV3 whole entry, looked up): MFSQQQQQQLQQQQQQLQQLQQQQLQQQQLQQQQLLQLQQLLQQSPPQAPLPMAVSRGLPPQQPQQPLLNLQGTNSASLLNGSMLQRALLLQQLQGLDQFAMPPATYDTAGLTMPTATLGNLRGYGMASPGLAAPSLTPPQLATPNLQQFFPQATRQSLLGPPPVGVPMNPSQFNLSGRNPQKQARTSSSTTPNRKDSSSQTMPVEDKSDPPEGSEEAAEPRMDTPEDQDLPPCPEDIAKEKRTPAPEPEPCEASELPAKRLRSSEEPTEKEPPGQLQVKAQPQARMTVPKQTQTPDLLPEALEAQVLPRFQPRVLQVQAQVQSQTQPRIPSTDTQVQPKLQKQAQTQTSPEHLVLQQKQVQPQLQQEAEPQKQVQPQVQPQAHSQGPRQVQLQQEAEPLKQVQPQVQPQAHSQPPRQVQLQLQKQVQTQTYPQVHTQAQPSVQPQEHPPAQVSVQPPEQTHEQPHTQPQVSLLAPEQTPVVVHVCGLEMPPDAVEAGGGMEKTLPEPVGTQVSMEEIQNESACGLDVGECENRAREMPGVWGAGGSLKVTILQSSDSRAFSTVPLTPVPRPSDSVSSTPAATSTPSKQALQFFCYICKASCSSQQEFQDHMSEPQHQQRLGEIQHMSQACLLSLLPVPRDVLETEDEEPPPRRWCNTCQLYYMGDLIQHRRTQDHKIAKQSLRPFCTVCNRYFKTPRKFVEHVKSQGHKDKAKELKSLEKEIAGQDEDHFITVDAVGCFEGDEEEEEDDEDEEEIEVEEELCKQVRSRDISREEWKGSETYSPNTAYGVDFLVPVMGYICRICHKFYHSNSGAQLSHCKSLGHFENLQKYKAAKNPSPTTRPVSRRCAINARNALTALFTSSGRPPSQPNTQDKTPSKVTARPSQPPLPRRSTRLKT
inactive: [1] 0.021 | [2] 0.047 | [3] 0.025 | [4] 0.062 | [5] 0.029

CSE1L (UniProt P55060)
inactive: [1] -0.024 | [2] 0.063 | [3] 0.033 | [4] -0.028 | [5] -0.009

CDK5 (UniProt Q00535)
inactive: [1] -0.015 | [2] 0.087 | [3] -0.003 | [4] -0.023 | [5] -0.005

CERS2 (UniProt Q96G23)
inactive: [1] -0.033 | [2] 0.035 | [3] -0.012 | [4] -0.036 | [5] 0.048

CMTR1 (UniProt Q8N1G2)
inactive: [1] -0.008 | [2] 0.033 | [3] 0.07 | [4] -0.009 | [5] -0.04

From the supplement of paper PMC10849652
